According to PubChem BioAssay (NCI):
This is part of a sample that, as a whole, favours compounds with a hit. Of some 79,000 tested, about 15% had one in any assay. Values without a mark were called inactive. Active and inactive are the calls of the source. Rule as the data show it: active = growth inhibition above about 70%; inactive = the rest. *1 amine or outer side, *2 acyl side, *3 side chain or, on linkers, in order; H or OH if unused. Where a SMILES comes first, the peptide text is derived from it. Bridges are numbered along the chain shown (N, C = ends). Roman numbers before positions name the chains, in order. [ ]: non-standard residue; d: D form. Actinocin(1to9) = Cc1c2oc3c(C)ccc(C(=O)[*:2])c3nc-2c(C(=O)[*:1])c(N)c1=O; NMeV = CN[CH](C(=O)O)C(C)C; Aze = O=C(O)[CH]1CCN1; Sar = CNCC(=O)O

Tests used:
[1] = NCI Yeast Anticancer Drug Screen. Data for the rad50 strain (AID 155);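 also: 0% = growth of vehicle-only cultures of the same strain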; conditions: S. cerevisiae rad50 strain growth inhibition; at 50.0 µM; hits give high values
Summary of the method: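 Compounds were tested on a yeast strain with an engineered DNA damage repair alteration; the reported value is growth inhibition normalised to vehicle treatment.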

[2] = NCI Yeast Anticancer Drug Screen. Data for the mec2-1 strain (AID 157); conditions: S. cerevisiae mec2-1 strain, at 50.0 µM, hits give high values
Summary of the method: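 Test agents were screened against the mec2-1 yeast strain, with defined DNA repair or cell cycle alteration. Growth was scored as inhibition against vehicle-only controls.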

[3] = NCI Yeast Anticancer Drug Screen. Data for the sgs1 mgt1 strain (AID 161);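 also: 0% = growth of cultures given vehicle only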; conditions: S. cerevisiae sgs1 mgt1 strain, at 50.0 µM, hits give high values
Summary of the method: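 Test agents were incubated with a DNA-repair-mutant yeast strain. Growth was then read and compared against vehicle-treated controls.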

[4] = NCI Yeast Anticancer Drug Screen. Data for the cln2 rad14 strain (AID 165);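 also: 0% = growth equal to vehicle treated cultures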; conditions: S. cerevisiae cln2 rad14 strain, at 50.0 µM, hits give high values
Summary of the method: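 Growth of compound-exposed yeast (cln2 rad14 genotype) measured and expressed as inhibition relative to vehicle.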

[5] = NCI Yeast Anticancer Drug Screen. Data for the bub3 strain (AID 167); conditions: S. cerevisiae bub3 mutant strain, at 50.0 µM, hits give high values
Summary of the method: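 Growth of a checkpoint-deficient yeast mutant is measured after compound exposure. Values represent inhibition relative to vehicle.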

[6] = NCI Yeast Anticancer Drug Screen. Data for the mlh1 rad18 strain (AID 175); conditions: S. cerevisiae mlh1 rad18 strain growth inhibition; at 50.0 µM; hits give high values
Summary of the method: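 In this whole-cell yeast screen, a strain with altered DNA damage repair is challenged with compound, and its growth is measured against matched vehicle-treated controls.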

SMILES | growth inhibition [1] | growth inhibition [2] | growth inhibition [3] | growth inhibition [4] | growth inhibition [5] | growth inhibition [6]
O=C(O)c1cc(C(=O)O)cc(N2C(=O)c3ccccc3C2=O)c1 | 1.45% | -30.4% | -22.4% | 39.3% | -6.1% | 0.5%
Cc1nc(N=C(N)N)nc2ccccc12 | 3.4% | -8.45% | 10.7% | 16.8% | 2.65% | 14.2%
CCC(CCc1ccc(OC)c(OC)c1)C(=O)O (stereo unspecified) | 1.8% | 12.2% | 14.2% | -9.85% | 29.4% | 9.15%
Nc1nc2[nH]c(=O)cnc2c(=O)[nH]1 | -17.8% | -32.3% | -26.2% | -0.1% | -27.5% | -20.7%
COc1ccc(OC)c(-c2nc3ccccc3c(=O)[nH]2)c1 | 9.1% | 10.8% | 3.35% | 14.2% | 22.8% | 0%
O=C(NC(=O)c1c(F)cccc1F)Nc1cccc(C(F)(F)F)c1 | 8.55% | 6.15% | 3.9% | 6.75% | -3.3% | 10.7%
CC(=O)c1ccco1 | 17.8% | 16.4% | -5.15% | -43% | 1.25% | 13.1%
COC(=O)C1CCCC2(C1)OCCO2 (stereo unspecified) | 15.2% | 5% | -23.1% | -10.2% | -32.7% | -2.75%
CC1CCC(=N\O)/C(=N/O)C1 (stereo unspecified) | 5.9% | -19.3% | -21.9% | -12.1% | 0.65% | -5.3%
Cc1c2oc3c(C)ccc(C(=O)NC4C(=O)NC(C(C)C)C(=O)N5CCCC5C(=O)N(C)CC(=O)N(C)C(C(C)C)C(=O)OC4C)c3nc-2c(C(=O)NC2C(=O)NC(C(C)C)C(=O)N3CCC3C(=O)N(C)CC(=O)N(C)C(C(C)C)C(=O)OC2C)c(N)c1=O (stereo unspecified) (I: TV[Aze][Sar][NMeV] / II: TVP[Sar][NMeV]; ester I:1-I:C, II:1-II:C; linker I:N-II:N via Actinocin(1to9); configuration not given here) | 90.3% (active) | 92.2% (active) | 92.5% (active) | 86.8% (active) | 89% (active) | 90% (active)
COc1cc(OC)c(NC(=O)/C=C/c2ccccc2)cc1Cl | -3.45% | -75.7% | 7.85% | -21.4% | 11.2% | 21%
COC(=O)c1nc(N)nc(C(=O)OC)c1C(=O)c1cccnc1 | -15.2% | -17.8% | -0.35% | -15.3% | -4.7% | 10.1%
CN(N)C(=O)Nc1ccc([N+](=O)[O-])cc1 | 16.4% | 5.65% | -2.7% | 7.45% | 12% | -1.75%
O=[N+]([O-])c1cc(N(c2ccccc2)c2ccccc2)cc([N+](=O)[O-])c1 | 2.05% | -12.4% | -30.4% | 9.95% | -2.8% | -22.6%
OC1COC(c2ccccc2)OC1C(O)C1OC(c2ccccc2)OCC1O (stereo unspecified) | 5.3% | -3.8% | 12.2% | -38.9% | -8.2% | 10.7%
CCOC(C)C=O (stereo unspecified) | -3.85% | 19.1% | -21.4% | -36% | -7.6% | -25.9%
Nc1ncnc2c1ncn2C1OC(CO)C(NC(=O)C(N)CCC(=O)O)C1O (stereo unspecified) | 1.75% | -4.2% | 21.6% | -9.4% | -0.9% | -5.3%
Clc1nc2ccccc2s1 | -32.4% | -5.2% | -24.8% | -38% | -21.1% | 3.2%
[Cl][Pt+2][Cl].[NH-]C1CCC1[NH-] (stereo unspecified) | 4.7% | -9.3% | -12% | -24.4% | -4.1% | 10.5%
COc1ccccc1NCC(=O)Nn1c(C)nc2ccc(S(=O)(=O)Nc3ccccc3OC)cc2c1=O | 2.85% | -18.9% | 20.9% | 16.2% | 1.55% | 0.1%
CC(=O)CC(C)(C)OCc1ccccc1 | -21.9% | -4.95% | -12.2% | -43.4% | 0.4% | 26.1%

SMILES | growth inhibition [1] | growth inhibition [2] | growth inhibition [3] | growth inhibition [4] | growth inhibition [5] | growth inhibition [6]
CN(C)Cc1cc(N=Nc2ccc(Cl)cc2)ccc1O | 26.9% | 7.3% | 19.4% | 14.8% | 36.5% | 46.3%
CCC1(COC(NC(=O)c2ccccc2)(C(F)(F)F)C(F)(F)F)COC1 | -14.2% | -1.9% | -32.2% | 14.1% | -24.2% | 7.05%
Cc1c2ccccc2nc(CS(=O)(=O)c2ccccc2)[n+]1[O-] | -26.1% | -13.2% | -4.95% | -60.5% | -16.4% | -6.1%
C1CSCCSCCSCCS1 | -1.15% | -2.55% | -0.85% | -12.4% | -0.4% | -11.9%
COCc1c(C)[nH]c2ccc(N(C)C)cc2c1=O | -6.75% | -3.6% | -14.8% | -42% | -4.9% | -6.55%
CC1=CC(=C(c2cc(C)c(O)c(C(=O)O)c2)c2cc(C)c(O)c(C(=O)O)c2)C=C(C(=O)O)C1=O | -2.3% | -28.1% | -8.5% | 2.3% | 8.8% | 7.3%
CC(C)N(C(=O)C12C3C4C5(C#N)C3C1(C#N)C5C42C#N)C(C)C (stereo unspecified) | -10.4% | -9.9% | -21.8% | 1.5% | -0.7% | -27.4%
C1=CC2CCC1C1CSCC21 (stereo unspecified) | -3.15% | -11.6% | -8.95% | -33.8% | -3.45% | -12.7%
Cc1cc(N(CCC#N)CCC#N)ccc1N=Nc1cc(Cl)ccc1Cl | 18.8% | 16.8% | -8.55% | 13.2% | 42% | 16.6%
NC(CCC(N)C(=O)c1ccccc1)C(=O)c1ccccc1 (stereo unspecified) | -12.2% | -7.75% | 4.35% | 6.8% | -8.8% | 11.7%
COc1ccccc1NC(=O)C1=C(C)NC(C)=C(C(=O)Nc2ccccc2OC)C1c1ccc(N(C)C)cc1 | 50.2% | 41.4% | 61.4% | 24.9% | 46.2% | 45%
CCC(O)C(=O)O (stereo unspecified) | -28.6% | -26.8% | -20.9% | -11.2% | -9.9% | -27.4%
O=C1c2cc(Cl)ccc2-c2ccc(N=Cc3ccccc3Cl)cc21 | 1.65% | -1.55% | -7.8% | -89.5% | 34.1% | -1.35%
O/N=C/c1ncccc1C1OCCO1 | 9.45% | -0.55% | -2.35% | 9.8% | -6.7% | 14.7%
COc1nc2c(nc(N)n2C2OC(CO)C(O)C(O)C2O)c(=O)[nH]1 (stereo unspecified) | -26.4% | -8% | -1.5% | 3.45% | 0.95% | 20.9%
O=C1C(Cl)N(c2ccc(Cl)cc2Cl)C1c1c[nH]c2ccccc12 (stereo unspecified) | -14.4% | -13.9% | -16.7% | 3.05% | 2.95% | -20.4%
CC(=O)Nc1ccc(F)c(F)c1 | 17.8% | -16.7% | 3.2% | -3.95% | -3.35% | 30.8%
COC1CC(N=[N+]=[N-])C(OS(C)(=O)=O)C(C)O1 (stereo unspecified) | -2.35% | 22.1% | 1.7% | 3.7% | -9% | 14.8%
CCCCCCCCCCCCCCCCCC#N | 36.7% | 20.6% | -2.9% | -52.1% | 5.5% | 39.9%
CC1CC([NH-])C([NH-])C(C)(C)C1.[Cl][Pt+2][Cl] (stereo unspecified) | -4.35% | -4.25% | -9.95% | -12.2% | -10.8% | -49.2%
